Among the test systems are SK-MEL-2 melanoma; EKVX NSCLC; SN12C renal; ACHN renal; A498 renal; CCRF-CEM leukemia; MOLT-4 leukemia; SR leukemia; RPMI-8226 leukemia; OVCAR-8 ovarian; OVCAR-4 ovarian; SK-OV-3 ovarian; IGROV1 ovarian; OVCAR-3 ovarian; HS 578T breast; NCI/ADR-RES ovarian; UO-31 renal; TK-10 renal; CAKI-1 renal; OVCAR-5 ovarian.
What all share (assay): NCI-60 one-dose screen, 48 h (100 = growth as untreated, 0 = no growth, -100 = all killed)
Common to all, as to settings: 10 µM unless noted

About 83,000 compounds went through this panel and 20% of them were active in at least one assay; those are over-represented in the sample as a whole.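 Step 1: grow cells in 96-well plates. Step 2: add test compound at a single concentration. Step 3: incubate 48 h. Step 4: record percent growth.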 Values without a mark were called inactive. Active and inactive are the calls of the source. The calls were made as follows: active = growth percent below 10; inactive = the rest.

Turning to `COc1cnc2c(c1)C(=O)c1c-2n(CCCn2ccnc2)c(=O)c2cc(F)ccc12`, the growth with SK-MEL-2 melanoma is -19.1% (active); in the test with EKVX NSCLC, 11.4%; in the test with SN12C renal, 12.4%; in the test on ACHN renal, -72.6% (active); in the test on A498 renal it was -84.4% (active); with CCRF-CEM leukemia, -0.897% (active). Moreover, the growth was -23.9% (active) in the test on MOLT-4 leukemia; -25% (active) with SR leukemia; -28.2% (active) with RPMI-8226 leukemia; 5.92% (active) in the test with OVCAR-8 ovarian; -0.273% (active) in the test with OVCAR-4 ovarian; -22.5% (active) in the test on SK-OV-3 ovarian. The growth is 4.03% (active) in the test with IGROV1 ovarian, -35.5% (active) in the test with OVCAR-3 ovarian, 15.5% in the test on HS 578T breast and -3.87% (active) in the test on NCI/ADR-RES ovarian.

Consider `Cc1cc(Br)c(C)cc1Br`, for which the growth with SK-MEL-2 melanoma was 100%; in the test on SN12C renal, 108%; with UO-31 renal, 91.3%; in the test on TK-10 renal, 105%; in the test on ACHN renal, 102%; with CAKI-1 renal, 95.2%. Further, the growth is 77.7% in the test with A498 renal; 94.4% in the test with CCRF-CEM leukemia; 87.3% in the test with MOLT-4 leukemia; 83.7% in the test with SR leukemia; 103% in the test with RPMI-8226 leukemia; 101% in the test on OVCAR-8 ovarian. The growth was 103% in the test with OVCAR-5 ovarian; 103% in the test on OVCAR-4 ovarian; 92.7% in the test with SK-OV-3 ovarian; 137% with IGROV1 ovarian; 103% with OVCAR-3 ovarian; 105% with HS 578T breast. Besides, in the test with NCI/ADR-RES ovarian, the growth was 112%.

`O=C1C(=O)/C(=C/c2ccccc2)CCCCCC/C1=C/c1ccccc1`: the growth with SK-MEL-2 melanoma was 105%; in the test on SN12C renal, 79.8%; in the test on UO-31 renal, 30.9%; with TK-10 renal it was 115%; with ACHN renal, 88.5%; with CAKI-1 renal it was 82.1%. Moreover, the growth was 78.6% with A498 renal; 4.29% (active) in the test on CCRF-CEM leukemia; 10.2% in the test on MOLT-4 leukemia; -13.5% (active) with SR leukemia; -33.5% (active) in the test on RPMI-8226 leukemia; 29.9% with OVCAR-8 ovarian. Moreover, the growth with OVCAR-5 ovarian was 114%; in the test with OVCAR-4 ovarian, 60.9%; in the test on SK-OV-3 ovarian it was 98.2%; in the test on IGROV1 ovarian it was 5% (active); in the test on OVCAR-3 ovarian it was 21%; in the test with HS 578T breast, 81.4%. Moreover, in the test on NCI/ADR-RES ovarian, the growth is 80.1%.

Consider `CC(C)CNc1nc(N=[N+]=[N-])nc(NCC(C)C)n1`, for which the growth with SK-MEL-2 melanoma was 71.9% [100 µM]; with SN12C renal, 70.8% [100 µM]; in the test with UO-31 renal, 47.3% [100 µM]; in the test on TK-10 renal, 77.5% [100 µM]; with ACHN renal, 53.6% [100 µM]; with CAKI-1 renal, 4.03% [100 µM] (active). In addition, the growth in the test on A498 renal is 35.5% [100 µM]; in the test on MOLT-4 leukemia, 34.4% [100 µM]; in the test on SR leukemia, -7.86% [100 µM] (active); with RPMI-8226 leukemia, 33.1% [100 µM]; with OVCAR-8 ovarian, 57.3% [100 µM]; in the test on OVCAR-5 ovarian, 75% [100 µM]. Also, the growth in the test with OVCAR-4 ovarian was 52.7% [100 µM]; with SK-OV-3 ovarian, 83.7% [100 µM]; in the test on IGROV1 ovarian it was 70.9% [100 µM]; in the test with OVCAR-3 ovarian, 60.1% [100 µM]; in the test on HS 578T breast it was 61.1% [100 µM]; with NCI/ADR-RES ovarian it was 54.1% [100 µM].

Regarding `Cc1cc(Cl)ccc1Nc1nc(C(F)(F)F)ccc1C(=O)N/N=C/c1ccc(Cl)cc1`, the growth in the test on SK-MEL-2 melanoma is -20.6% (active); in the test with SN12C renal it was 4.31% (active); with UO-31 renal, -43.3% (active); with TK-10 renal, 9.18% (active); in the test on ACHN renal it was -1.46% (active); with CAKI-1 renal, -23.1% (active). Moreover, the growth in the test with A498 renal was -21.1% (active); with CCRF-CEM leukemia it was -18.8% (active); with MOLT-4 leukemia it was -20.1% (active); in the test with SR leukemia it was -37.5% (active); in the test on RPMI-8226 leukemia, -12.7% (active); in the test on OVCAR-8 ovarian it was 11.2%. Also, the growth in the test with OVCAR-5 ovarian was 6.57% (active); with OVCAR-4 ovarian it was 0.502% (active); with SK-OV-3 ovarian it was -15.4% (active); in the test on OVCAR-3 ovarian, 1.27% (active); in the test with NCI/ADR-RES ovarian, 4.33% (active).

For the compound `CCn1cnc(C[C@H](NC(=O)[C@H](CCCCNC(=O)Nc2cc(C(F)(F)F)cc(C(F)(F)F)c2)NC(=O)Nc2cc(C(F)(F)F)cc(C(F)(F)F)c2)C(=O)OC)c1`, the growth was -100% [100 µM] (active) in the test on SK-MEL-2 melanoma; -6.45% [100 µM] (active) with SN12C renal; 49.4% [100 µM] in the test with UO-31 renal; -36.5% [100 µM] (active) in the test on TK-10 renal; -40.4% [100 µM] (active) in the test on ACHN renal; 68.4% [100 µM] in the test on CAKI-1 renal. Also, the growth with A498 renal was -52.4% [100 µM] (active); in the test on MOLT-4 leukemia, -33.8% [100 µM] (active); in the test on SR leukemia, -29% [100 µM] (active); in the test with RPMI-8226 leukemia, -42.4% [100 µM] (active); in the test on OVCAR-8 ovarian, -9.32% [100 µM] (active); in the test on OVCAR-5 ovarian it was -67.9% [100 µM] (active). Moreover, the growth is -17.2% [100 µM] (active) in the test on OVCAR-4 ovarian; -23.7% [100 µM] (active) with SK-OV-3 ovarian; -23.5% [100 µM] (active) in the test on IGROV1 ovarian; -90.2% [100 µM] (active) in the test with OVCAR-3 ovarian; -7.06% [100 µM] (active) in the test with HS 578T breast.

On to `Cc1ccc(C2=Nc3c(ccc4c(C)c(C)c(=O)oc34)OC2)cc1`, for which the growth in the test with SK-MEL-2 melanoma is 95.8%; with SN12C renal it was 98.7%; in the test on UO-31 renal, 82.6%; with TK-10 renal it was 108%; in the test with ACHN renal, 99.1%; in the test on CAKI-1 renal, 92.2%. In addition, the growth in the test with A498 renal is 110%; in the test on MOLT-4 leukemia, 101%; in the test on SR leukemia, 103%; in the test on RPMI-8226 leukemia, 94.4%; in the test with OVCAR-8 ovarian it was 98.6%; with OVCAR-5 ovarian it was 103%. Also, the growth is 116% in the test with OVCAR-4 ovarian; 106% with SK-OV-3 ovarian; 98.5% in the test with IGROV1 ovarian; 107% in the test on OVCAR-3 ovarian; 110% in the test on HS 578T breast; 97.3% in the test with NCI/ADR-RES ovarian.

Consider `[N-]=[N+]=NCc1ncc(-c2ccc(C(F)(F)F)cc2)c(NC2CCCCCC2)n1`, for which the growth was 78.2% [50 µM] in the test with SK-MEL-2 melanoma; 85.2% [50 µM] in the test on SN12C renal; 50% [50 µM] in the test with UO-31 renal; 112% [50 µM] with TK-10 renal; 73.1% [50 µM] in the test on ACHN renal; 84.3% [50 µM] with CAKI-1 renal. For the same compound, the growth with A498 renal is 82.5% [50 µM]; in the test with MOLT-4 leukemia, 54.7% [50 µM]; in the test with SR leukemia it was 5.36% [50 µM] (active); in the test on RPMI-8226 leukemia, 53.3% [50 µM]; with OVCAR-8 ovarian it was 70.8% [50 µM]; in the test with OVCAR-5 ovarian, 90.7% [50 µM]. The growth in the test with OVCAR-4 ovarian was 88.3% [50 µM]; with SK-OV-3 ovarian it was 90.1% [50 µM]; in the test with IGROV1 ovarian it was 75.9% [50 µM]; in the test with OVCAR-3 ovarian, 61.4% [50 µM]; in the test with HS 578T breast, 83.1% [50 µM]; in the test with NCI/ADR-RES ovarian, 88.4% [50 µM].

As for `C=C(CN1CCc2c([nH]c3ccccc23)C1)c1ccc(C(=O)Nc2ccon2)cc1`, the growth was 75.8% with SK-MEL-2 melanoma; 93.8% in the test on SN12C renal; 30.7% in the test with UO-31 renal; 131% in the test on TK-10 renal; 99% in the test on ACHN renal; 83.9% in the test on CAKI-1 renal. The growth with A498 renal was 116%; in the test on CCRF-CEM leukemia, 81.2%; in the test with MOLT-4 leukemia, 77.1%; in the test on SR leukemia, 80.9%; in the test on RPMI-8226 leukemia, 78.4%; with OVCAR-8 ovarian it was 78.2%. In addition, the growth in the test with OVCAR-4 ovarian was 85.5%; in the test on SK-OV-3 ovarian, 61.8%; with OVCAR-3 ovarian, 92.6%; in the test with HS 578T breast it was 94.4%; in the test on NCI/ADR-RES ovarian, 99.9%.

(Values after PubChem BioAssay (NCI).)
